From PubChem BioAssay (Tox21) come the findings set out here.

Each structure is given as a SMILES string. A number with no mark means an inactive call. Records with an inconclusive call do not appear. Activity calls are given as the source filed them. Unless noted, calls follow the shape of the dose curve; as a rule, active = well fitted curve in the direction sought with a large enough effect in the repeat runs; inconclusive = weak or mixed curves; inactive = no such curve, though single readings can be large; an effect the other way counts as inactive or inconclusive.

Test [1] is described as follows: Human pregnane X receptor (PXR) small molecule agonists, qHTS cell viability counter screen (AID 1346977). Also: nearly all actives have a fitted effect of over 50% in size. A digest of the protocol: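 Tox21 qHTS format; PXR-Luc HepG2, 2,000/well, charcoal-stripped FBS 5%. Cpd exposure 24hr. Read: CellTiter-Fluor fluorescence, multiplexed with luciferase.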
The nature of test [2]: Caspase-3/7 induction in HepG2 cells by small molecules, qHTS assay (AID 1346978). Also: nearly all actives have a fitted effect of over 15% in size. A digest of the protocol:
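Caspase-3/7 induction was measured by Caspase-Glo 3/7 luminescence (30 min, room temperature) after a 17 hr compound exposure of wild-type HepG2 cells seeded at 2,000 per well and pre-incubated 5 hr.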

The nature of test [3]: Caspase-3/7 induction in CHO-K1 cells by small molecules, qHTS cell viability counter screen (AID 1346979). Also: nearly all actives have a fitted effect of over 35% in size. A digest of the protocol:
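CellTiter-Fluor viability check, qHTS format: wild-type CHO-K1, 16hr compound treatment, 1hr reagent incubation, fluorescence read.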

A short description of test [4]: Caspase-3/7 induction in CHO-K1 cells by small molecules, qHTS assay (AID 1346980). Also: nearly all actives have a fitted effect of over 15% in size. A digest of the protocol: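 Luminescent Caspase-Glo 3/7 read (30min, room temperature) quantified apoptosis induction. Cells were wild-type CHO-K1, treated with compound for 17hr at 37 C and 5% CO2.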
Test [5] in a line: Caspase-3/7 induction in HepG2 cells by small molecules, qHTS cell viability counter screen (AID 1346981). Also: series mostly up to about 92 µM; nearly all actives have a fitted effect of over 30% in size. A digest of the protocol:
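Multiplexed with the caspase-3/7 assay: HepG2 cells, 16 hr compound treatment, CellTiter-Fluor viability detection by fluorescence.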

The target of test [6] is Acetylcholinesterase (Homo sapiens) (UniProt P22303). Briefly: Acetylcholinesterase (AChE) small molecule antagonists: colormetric cell-based qHTS assay (AID 1347395; calls by dose curve; also: nearly all actives have a fitted effect of over 30% in size). A digest of the protocol: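 AChE inhibition read colorimetrically via DTNB–thiocholine in SH-SY5Y cells. Compound 30 min, substrate 90 min, both 37 C.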
Sequence of Acetylcholinesterase (Homo sapiens) (P22303 whole entry, looked up): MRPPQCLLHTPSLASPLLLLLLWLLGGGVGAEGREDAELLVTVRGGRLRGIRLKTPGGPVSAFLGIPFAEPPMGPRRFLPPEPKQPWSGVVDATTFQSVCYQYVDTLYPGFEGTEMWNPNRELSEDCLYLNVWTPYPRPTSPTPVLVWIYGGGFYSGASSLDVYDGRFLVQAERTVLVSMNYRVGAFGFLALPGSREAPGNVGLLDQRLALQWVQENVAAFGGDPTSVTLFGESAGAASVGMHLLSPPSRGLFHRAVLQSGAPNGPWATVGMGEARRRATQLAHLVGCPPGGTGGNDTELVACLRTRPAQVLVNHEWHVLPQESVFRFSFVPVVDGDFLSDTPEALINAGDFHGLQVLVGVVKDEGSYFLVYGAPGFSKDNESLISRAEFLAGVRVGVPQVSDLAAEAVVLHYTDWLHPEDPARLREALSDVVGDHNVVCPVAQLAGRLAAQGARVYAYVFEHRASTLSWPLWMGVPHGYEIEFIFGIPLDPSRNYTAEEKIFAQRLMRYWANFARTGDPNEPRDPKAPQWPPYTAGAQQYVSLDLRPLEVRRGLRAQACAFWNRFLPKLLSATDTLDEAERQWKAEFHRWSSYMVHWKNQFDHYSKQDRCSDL
For test [7] the target is unchanged. The test can be described thus: Acetylcholinesterase (AChE) small molecule antagonists: enzyme-based qHTS assay (AID 1347397; calls by dose curve; also: nearly all actives have a fitted effect of over 55% in size). The settings on record: Potency: AChE enzyme activity inhibition; outcome: AChE enzyme activity inhibition. A digest of the protocol: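 rhAChE 50 mU/mL (dispensed) + cpd or DMSO, 30 min RT; add DTNB/acetylthiocholine cocktail, 10 min RT; colorimetric thiocholine readout. qHTS, 1536-well format.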

The target is the same in test [8]. Briefly: Acetylcholinesterase (AChE) small molecule antagonists: fluorescence cell-based qHTS assay (AID 1347398; calls by dose curve; also: nearly all actives have a fitted effect of over 50% in size). The settings on record: Potency: AChE activity; outcome: AChE activity. A digest of the protocol: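 Read-out is Thiolite Green fluorescence at Ex/Em = 490/520 nm, formed by reaction with thiocholine released when cellular AChE in SH-SY5Y cells hydrolyzes acetylthiocholine. Compounds were preincubated 30 min at 37 C before substrate.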

Test [9] has the same target. Briefly: Acetylcholinesterase (AChE) small molecule antagonists: enzyme-based qHTS assay with human liver microsomes (AID 1347399; calls by dose curve; also: nearly all actives have a fitted effect of over 60% in size). Particulars: Potency: qHTS inhibition; outcome: qHTS inhibition. A digest of the protocol: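 Recombinant human AChE (50 mU/mL in the enzyme mix) and human liver microsomes (0.25 mg/mL final) were preincubated with compound and NADPH (0.25 mg/mL final) for 30 min at 37 C. Acetylthiocholine/DTNB was then added; thiocholine was read colorimetrically after 10 min at room temperature.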

In test [10] the target is Cytochrome P450 2D6 (Homo sapiens) (UniProt P10635). The test can be described thus: Cytochrome P450 Family 2 Subfamily D Member 6 (CYP2D6) small molecule antagonists: luciferase reporter qHTS assay (AID 1671196). Also: nearly all actives have a fitted effect of over 50% in size. Also: potency is read from the fitted curve at half-maximal effect. As to activity change, negative = inhibition: series mostly up to about 120 µM. A digest of the protocol: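 Luminescence (RLU), read 20 min after detection reagent, indicated CYP2D6 conversion of proluciferin to luciferin during a 1 h NADPH-dependent reaction at room temperature.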
Sequence of Cytochrome P450 2D6 (Homo sapiens) (P10635 whole entry, looked up): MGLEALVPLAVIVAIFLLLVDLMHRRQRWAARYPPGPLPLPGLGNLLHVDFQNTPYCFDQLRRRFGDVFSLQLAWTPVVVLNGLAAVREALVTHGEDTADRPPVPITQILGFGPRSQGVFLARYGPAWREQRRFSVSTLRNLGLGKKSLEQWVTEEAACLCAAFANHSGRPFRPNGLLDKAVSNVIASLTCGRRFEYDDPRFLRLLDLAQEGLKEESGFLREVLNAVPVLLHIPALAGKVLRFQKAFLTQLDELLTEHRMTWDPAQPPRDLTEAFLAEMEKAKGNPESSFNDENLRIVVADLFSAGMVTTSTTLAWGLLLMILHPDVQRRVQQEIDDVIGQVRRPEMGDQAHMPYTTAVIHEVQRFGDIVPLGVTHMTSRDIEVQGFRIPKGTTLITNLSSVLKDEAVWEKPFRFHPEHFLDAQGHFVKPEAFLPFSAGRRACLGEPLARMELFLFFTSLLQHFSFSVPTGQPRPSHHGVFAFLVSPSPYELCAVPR

Test [11] concerns the target Cytochrome P450 2C19 (Homo sapiens) (UniProt P33261). The test can be described thus: Cytochrome P450 Family 2 Subfamily C Member 19 (CYP2C19) small molecule antagonists: luciferase reporter qHTS assay (AID 1671197). Also: series mostly up to about 120 µM; nearly all actives have a fitted effect of over 65% in size. A digest of the protocol: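 Enzyme-substrate mix with proluciferin substrate (P450-Glo CYP2C19 system) preincubated with compounds 10 min at room temperature; NADPH regeneration solution added, 37C for 1 h; detection reagent stops reaction, luminescence read after 20 min. Ketoconazole positive control.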

Test [12] has as its target Cytochrome P450 2C9 (Homo sapiens) (UniProt P11712). Briefly: Cytochrome P450 Family 2 Subfamily C Member 9 (CYP2C9) small molecule antagonists: luciferase reporter qHTS assay (AID 1671198). Also: series mostly up to about 120 µM; nearly all actives have a fitted effect of over 50% in size. A digest of the protocol: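 Enzyme-substrate mix preincubated with compound 10 min at room temperature; reaction started with NADPH regeneration solution, 1 h 37C. Luminescent luciferin product read after 20 min detection reagent.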

Test [13] has as its target Cytochrome P450 1A2 (Homo sapiens) (UniProt P05177). The test can be described thus: Cytochrome P450 Family 1 Subfamily A Member 2 (CYP1A2) small molecule antagonists: luciferase reporter qHTS assay (AID 1671199). Also: nearly all actives have a fitted effect of over 50% in size. Also: potency is read from the fitted curve at half-maximal effect. As to activity change, negative = inhibition: series mostly up to about 120 µM. A digest of the protocol: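 CYP1A2 turnover of a luminogenic substrate was quantified after 1 h with NADPH regeneration at room temperature. Furafylline served as positive control.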

Test [14] has as its target Voltage-gated inwardly rectifying potassium channel KCNH2 (Homo sapiens) (UniProt Q12809). The test can be described thus: Human Ether-a-go-go-Related Gene (hERG) channel small molecule antagonists: fluorescence cell-based qHTS assay (AID 1671200). A digest of the protocol: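 Kinetic two-minute fluorescence traces, sampled at 1 s, were collected following thallium stimulus of U2OS cells (1000 per well) that had been cultured overnight at 37 C and loaded with FluxOR II.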

The target of test [15] is Cytochrome P450 3A4 (Homo sapiens) (UniProt P08684). The test can be described thus: Cytochrome P450 Family 3 Subfamily A Member 4 (CYP3A4) small molecule antagonists: luciferase reporter qHTS assay (AID 1671201). A digest of the protocol:
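Proluciferin-to-luciferin conversion by CYP3A4, NADPH-regenerated, 1 h RT; luminescence read as RLU. Ketoconazole as control.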

Test [16] addresses Nuclear receptor subfamily 1 group I member 2 (Homo sapiens) (UniProt O75469). The test can be described thus: Human pregnane X receptor (PXR) small molecule agonists, qHTS assay (AID 1346982). Also: nearly all actives have a fitted effect of over 35% in size. A digest of the protocol: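 We seeded PXR-Luc HepG2 cells in assay medium containing 5% charcoal-stripped FBS, added compounds 5 hr later, incubated 24 hr, and read luminescence with ONE-Glo reagent.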

Test [17] addresses Nuclear receptor subfamily 1 group I member 2 (Rattus norvegicus) (UniProt Q9R1A7). Briefly: Rat pregnane X receptor (rPXR) activation by small molecules, qHTS assay (AID 1346983). Also: nearly all actives have a fitted effect of over 20% in size. Particulars: rPXR luciferase reporter cells, One-Glo luminescence, 24 h; stronger effect = higher value. A digest of the protocol:
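Luminescent readout (One-Glo luciferase, 30 min room temperature) followed 24 hr compound treatment at 37 C of rPXR cells plated 2,000 per well and preincubated 5hr; qHTS format with compounds delivered in DMSO.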

Test [18] addresses Nuclear receptor subfamily 1 group I member 2 (Homo sapiens) (UniProt O75469). Briefly: Human pregnane X receptor (PXR) activation by small molecules, qHTS assay (AID 1346985). Also: nearly all actives have a fitted effect of over 40% in size. A digest of the protocol: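 DPX-2 cells (HepG2 co-transfected with a PXR response element and a CYP3A4-promoter luciferase construct) were seeded at 2,000 per well, rested 5 hr at 37C, then exposed to DMSO-dissolved compounds for 24 hr. Activation was read as luciferase luminescence.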
% is scaled to controls: 0 for no effect and ±100 for the full control effect.

Sequence of Nuclear receptor subfamily 1 group I member 2 (Rattus norvegicus) (Q9R1A7 whole entry, looked up): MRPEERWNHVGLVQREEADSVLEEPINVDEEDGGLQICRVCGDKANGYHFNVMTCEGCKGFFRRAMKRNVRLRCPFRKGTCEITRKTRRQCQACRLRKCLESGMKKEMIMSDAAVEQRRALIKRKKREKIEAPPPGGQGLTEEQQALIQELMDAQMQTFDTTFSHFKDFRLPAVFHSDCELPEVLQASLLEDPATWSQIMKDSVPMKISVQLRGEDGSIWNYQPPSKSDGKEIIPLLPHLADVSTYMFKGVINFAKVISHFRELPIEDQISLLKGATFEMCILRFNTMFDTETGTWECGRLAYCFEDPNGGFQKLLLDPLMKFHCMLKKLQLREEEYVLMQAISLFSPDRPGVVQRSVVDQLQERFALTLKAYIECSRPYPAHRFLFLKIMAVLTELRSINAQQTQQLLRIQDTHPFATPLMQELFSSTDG
Sequence of Cytochrome P450 2C19 (Homo sapiens) (P33261 whole entry, looked up): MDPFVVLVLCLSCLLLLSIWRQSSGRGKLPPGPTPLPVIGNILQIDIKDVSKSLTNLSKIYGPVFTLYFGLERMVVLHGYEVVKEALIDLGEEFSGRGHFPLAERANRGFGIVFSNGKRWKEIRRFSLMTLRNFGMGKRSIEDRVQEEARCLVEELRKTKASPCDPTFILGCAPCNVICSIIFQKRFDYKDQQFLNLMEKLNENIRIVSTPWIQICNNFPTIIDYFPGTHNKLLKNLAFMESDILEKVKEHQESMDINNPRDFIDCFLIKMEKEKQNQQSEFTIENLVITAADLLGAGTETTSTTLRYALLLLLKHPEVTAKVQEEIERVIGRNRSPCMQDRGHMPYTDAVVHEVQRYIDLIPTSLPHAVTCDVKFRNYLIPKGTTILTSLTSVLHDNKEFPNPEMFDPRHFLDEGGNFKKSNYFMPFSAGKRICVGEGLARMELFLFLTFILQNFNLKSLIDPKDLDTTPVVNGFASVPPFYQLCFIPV
Sequence of Nuclear receptor subfamily 1 group I member 2 (Homo sapiens) (O75469 whole entry, looked up): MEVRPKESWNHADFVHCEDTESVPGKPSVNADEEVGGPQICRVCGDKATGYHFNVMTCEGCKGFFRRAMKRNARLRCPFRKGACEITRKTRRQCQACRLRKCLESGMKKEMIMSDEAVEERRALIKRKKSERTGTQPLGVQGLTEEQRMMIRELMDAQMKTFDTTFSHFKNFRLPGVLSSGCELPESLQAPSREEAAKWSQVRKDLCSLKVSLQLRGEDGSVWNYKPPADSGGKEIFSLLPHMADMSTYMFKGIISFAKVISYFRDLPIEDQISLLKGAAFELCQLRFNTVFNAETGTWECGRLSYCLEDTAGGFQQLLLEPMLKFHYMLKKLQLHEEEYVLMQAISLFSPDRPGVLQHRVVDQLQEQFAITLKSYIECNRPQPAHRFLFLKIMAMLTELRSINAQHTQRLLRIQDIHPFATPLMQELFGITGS
Sequence of Cytochrome P450 3A4 (Homo sapiens) (P08684 whole entry, looked up): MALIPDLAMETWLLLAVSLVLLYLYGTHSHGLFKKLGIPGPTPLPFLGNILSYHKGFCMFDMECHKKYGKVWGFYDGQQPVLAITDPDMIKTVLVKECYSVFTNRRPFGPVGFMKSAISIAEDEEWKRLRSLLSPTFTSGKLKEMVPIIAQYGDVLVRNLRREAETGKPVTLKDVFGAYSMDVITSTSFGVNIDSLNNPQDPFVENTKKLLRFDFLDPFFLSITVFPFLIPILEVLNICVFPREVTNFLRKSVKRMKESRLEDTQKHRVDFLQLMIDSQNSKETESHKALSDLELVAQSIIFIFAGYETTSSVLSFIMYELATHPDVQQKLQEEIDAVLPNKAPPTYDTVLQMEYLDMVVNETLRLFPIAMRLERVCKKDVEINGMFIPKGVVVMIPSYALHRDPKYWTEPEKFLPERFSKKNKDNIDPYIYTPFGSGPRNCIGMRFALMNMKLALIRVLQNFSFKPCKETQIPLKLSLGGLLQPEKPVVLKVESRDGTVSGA
Sequence of Voltage-gated inwardly rectifying potassium channel KCNH2 (Homo sapiens) (Q12809 whole entry, looked up): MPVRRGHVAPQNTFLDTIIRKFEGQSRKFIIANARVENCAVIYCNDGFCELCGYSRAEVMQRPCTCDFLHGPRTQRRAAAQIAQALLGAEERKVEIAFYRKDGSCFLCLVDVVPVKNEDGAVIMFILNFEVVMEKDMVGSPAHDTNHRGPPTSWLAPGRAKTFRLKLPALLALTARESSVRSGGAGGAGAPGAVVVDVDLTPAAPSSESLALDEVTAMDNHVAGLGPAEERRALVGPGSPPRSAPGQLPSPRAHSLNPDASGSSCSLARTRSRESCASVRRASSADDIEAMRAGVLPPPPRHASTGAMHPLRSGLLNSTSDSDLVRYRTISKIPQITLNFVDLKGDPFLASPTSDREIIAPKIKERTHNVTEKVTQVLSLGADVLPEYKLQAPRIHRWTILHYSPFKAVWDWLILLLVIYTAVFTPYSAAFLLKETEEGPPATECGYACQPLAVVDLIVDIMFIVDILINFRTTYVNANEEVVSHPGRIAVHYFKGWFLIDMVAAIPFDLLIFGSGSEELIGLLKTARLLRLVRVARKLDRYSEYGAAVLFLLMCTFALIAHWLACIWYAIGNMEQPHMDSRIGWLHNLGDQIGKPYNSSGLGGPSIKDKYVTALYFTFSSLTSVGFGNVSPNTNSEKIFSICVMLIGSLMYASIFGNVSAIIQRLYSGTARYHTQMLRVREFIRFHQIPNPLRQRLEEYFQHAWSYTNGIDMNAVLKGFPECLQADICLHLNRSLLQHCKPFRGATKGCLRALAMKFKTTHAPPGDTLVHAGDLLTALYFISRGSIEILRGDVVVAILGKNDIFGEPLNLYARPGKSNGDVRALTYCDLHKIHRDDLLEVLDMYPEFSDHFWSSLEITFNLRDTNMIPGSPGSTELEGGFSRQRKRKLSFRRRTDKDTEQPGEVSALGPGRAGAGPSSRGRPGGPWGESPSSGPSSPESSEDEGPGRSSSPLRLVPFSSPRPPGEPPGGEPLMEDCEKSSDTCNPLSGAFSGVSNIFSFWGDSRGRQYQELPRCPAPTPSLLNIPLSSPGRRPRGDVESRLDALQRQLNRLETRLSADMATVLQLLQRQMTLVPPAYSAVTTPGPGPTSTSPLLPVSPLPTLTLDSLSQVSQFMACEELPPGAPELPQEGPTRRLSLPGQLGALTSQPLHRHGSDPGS
Sequence of Cytochrome P450 2C9 (Homo sapiens) (P11712 whole entry, looked up): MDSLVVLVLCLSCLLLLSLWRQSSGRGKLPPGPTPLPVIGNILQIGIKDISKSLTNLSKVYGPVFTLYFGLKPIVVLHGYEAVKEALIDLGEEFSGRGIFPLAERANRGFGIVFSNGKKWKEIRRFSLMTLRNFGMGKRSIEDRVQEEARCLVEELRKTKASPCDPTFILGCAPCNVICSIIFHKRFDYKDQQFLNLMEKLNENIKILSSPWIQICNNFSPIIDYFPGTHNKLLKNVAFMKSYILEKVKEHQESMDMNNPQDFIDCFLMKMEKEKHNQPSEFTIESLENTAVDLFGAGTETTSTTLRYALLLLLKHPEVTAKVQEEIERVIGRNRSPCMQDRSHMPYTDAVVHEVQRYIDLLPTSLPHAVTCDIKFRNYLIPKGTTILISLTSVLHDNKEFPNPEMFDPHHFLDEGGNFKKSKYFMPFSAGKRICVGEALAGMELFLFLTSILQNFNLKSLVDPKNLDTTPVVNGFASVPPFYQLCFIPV

Regarding `CCOC(=O)CCl`, the Potency entry in test [1], in test [3], in [5], in test [6], in test [7] and in [8] was “inactive” each time. Further, the Potency result in test [9], in test [10], in [11], in [12], in test [13] and in test [14] was “inactive” in each case. The Potency entry in [15] is “inactive”. In addition, the molecule was classed as inactive in [2] and in test [4].
`CC(C)(N)Cc1ccc(Cl)cc1`: the Potency entry in test [1], in test [5], in [16], in test [18], in [6] and in test [7] was “inactive” throughout. Further, the Potency entry in test [8], in test [9], in [11], in test [12], in test [14] and in test [15] was “inactive” each time. In addition, in test [4], the outcome was inactive. Further, in test [17], the max activation is -1.44%. Further, the values for the Potency in test [10] and in [13] were 3.09 µM (active) and 24.5 µM (active), respectively.
Consider `COc1cccc([C@@]2(O)CCCC[C@@H]2CN(C)C)c1`, for which the Potency result in test [1], in test [3], in test [5], in [16], in test [18] and in [6] was “inactive” throughout. Further, the Potency entry in test [8], in test [9], in test [11], in [12], in test [13] and in test [14] was “inactive” each time. Also, the Potency entry in test [15] is “inactive”. For the same molecule, the molecule was called inactive in [2] and in test [4]. For the same molecule, in test [17], the max activation was -2.97%.
On to `CN=CNc1ccc(C)cc1C`, for which the Potency entry in test [1], in test [3], in [5], in test [16], in [6] and in [7] was “inactive” each time. Also, the Potency entry in test [8], in test [10], in test [11], in test [12], in test [13] and in [14] was “inactive” throughout. For the same molecule, the Potency result in test [15] is “inactive”. Besides, the result in test [4] was inactive.
As for `Oc1ccc2c3c1O[C@H]1[C@@H](O)C=C[C@H]4[C@@H](C2)NCC[C@@]341`, the Potency entry in test [1], in [5], in test [11], in test [12], in [13] and in [14] was “inactive” each time. For the same molecule, the Potency entry in [15] is “inactive”. Further, in test [4], the call was inactive.
As to `Cc1ccc2c(c1)C1CN(C)CCC1N2` (configuration not stated), the activity change, negative = cytotoxicity is -7.69% [at 19 µM] in [1], -2.08% [at 19 µM] in [3] and -0.14% [at 19 µM] in test [5]. The caspase-3/7 activation in [4] was -0.28% [at 19 µM]. Also, the activation in test [16] was -3.35% [at 19 µM]. In addition, the max activation in test [17] is 1.15%. For the same molecule, in test [18], the Potency entry was “inactive”. Also, the activity, negative = inhibition in [6] was -0.458% [at 23.6 µM]. Further, the activity change, negative = inhibition was 0.554% [at 23.6 µM] in [7]; -10.6% [at 23.8 µM] in test [8]; -0.336% [at 23.6 µM] in test [9]; -12.5% [at 23.6 µM] in test [11]; 0.693% [at 23.6 µM] in test [12]; -9.94% [at 15.8 µM] in [14]. The activity change, negative = inhibition in [15] was 8.41% [at 23.6 µM].
In the case of `ClCCN1CCCC1`, the Potency entry in [1], in test [3], in [5], in test [16], in test [6] and in test [8] was “inactive” each time. The Potency entry in [10], in test [12], in test [13], in test [14] and in test [15] was “inactive” in each case. The call in test [2] and in test [4] was inactive.
